The results in this text go back to PubChem BioAssay (NCATS).

Values without a mark were called inactive. Records with an inconclusive call do not appear. Calls of active or inactive are those of the source. Calls come from the whole dose curve; as a rule, active = well fitted curve in the direction sought with a large enough effect; inconclusive = small, poorly fitted or top-dose-only effect, or another doubt; inactive = no such curve, though single readings can be large; an effect the other way counts as inactive or inconclusive.

A short description of assay [1]: Viability counterscreen for agonist of constitutive androstane receptor (CAR) against the NCATS DSHEA and TCM libraries (AID 1794838). Note: 0% is about no effect. The gist of the method: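 Viability by CellTiter-Fluor fluorescence, 405/540 nm, after 1 h at 37C. HepG2-CYP2B6-hCAR cells were exposed 24 h to test substances in presence of 0.75 uM PK11195 (final).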
The target in assay [2] is Nuclear receptor subfamily 1 group I member 3 (Homo sapiens) (UniProt Q14994). Nature of the assay: Primary qHTS for agonist of constitutive androstane receptor (CAR) against the NCATS DSHEA and TCM libraries (AID 1794839).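 Note: HepG2 cells expressing human CAR with a CYP2B6 reporter plus PK11195 antagonist; 0% is about no effect.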 In short, it runs like this: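 Luminescence from ONE-Glo luciferase was the agonist read-out in HepG2-CYP2B6-hCAR cells exposed 24 h to test substances. Wells also held the CAR antagonist PK11195 at 0.75 µM final. Viability was by CellTiter-Fluor fluorescence.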
Chain of Nuclear receptor subfamily 1 group I member 3 (Homo sapiens) (Q14994 whole entry, looked up): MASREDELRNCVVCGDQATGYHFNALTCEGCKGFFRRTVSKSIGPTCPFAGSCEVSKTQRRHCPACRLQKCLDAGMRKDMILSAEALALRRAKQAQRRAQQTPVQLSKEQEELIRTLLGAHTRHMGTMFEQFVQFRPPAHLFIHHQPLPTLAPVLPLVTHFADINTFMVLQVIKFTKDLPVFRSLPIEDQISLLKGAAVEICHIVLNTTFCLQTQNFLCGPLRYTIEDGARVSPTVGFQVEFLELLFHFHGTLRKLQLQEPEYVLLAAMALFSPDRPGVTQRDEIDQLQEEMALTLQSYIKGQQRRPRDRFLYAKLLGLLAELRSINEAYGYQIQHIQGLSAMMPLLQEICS

Assay [3] can be described thus: HepG2 viability counterscreen (readout 2: ATP content) against the NCATS DSHEA and TCM libraries (AID 1794840). Note: 0% is about no effect. In short, it runs like this: (§1)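 1,000 HepG2 cells/well, 4 h attach; compounds ~24 h, 37C/5% CO2. Readout 1: GF-AFC 25 uM final, 30 min, fluorescence 380/510 nm. Readout 2: CellTiter-Glo, 30 min RT, luminescence.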
A short description of assay [4]: HepG2 viability counterscreen (readout 1: protease activity) against the NCATS DSHEA and TCM libraries (AID 1794841).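 Note: cells exposed to compounds for about 24 h before the protease read; 0% is about no effect.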 In short, it runs like this:
as §1

The target in assay [5] is Glutathione peroxidase 1 (Homo sapiens) (UniProt P07203). Briefly: Primary qHTS Assay for Inhibitors of Recombinant Selenoprotein Glutathione Peroxidase 1 (GPX1) (AID 1845191). Note: nearly all actives have a fitted effect of over 65% in size. The gist of the method: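 GR-coupled readout: NADPH consumption tracked by fluorescence, ex 340/em 450 nm, at t=0 and after 15 min at RT. Final mix 10 nM GPX1, 1 mM GSH, 0.5 mM CHP, 0.5 mM NADPH, 100 nM GR, 0.01% BSA, following 30 min enzyme–compound preincubation.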
Chain of Glutathione peroxidase 1 (Homo sapiens) (P07203 whole entry, looked up): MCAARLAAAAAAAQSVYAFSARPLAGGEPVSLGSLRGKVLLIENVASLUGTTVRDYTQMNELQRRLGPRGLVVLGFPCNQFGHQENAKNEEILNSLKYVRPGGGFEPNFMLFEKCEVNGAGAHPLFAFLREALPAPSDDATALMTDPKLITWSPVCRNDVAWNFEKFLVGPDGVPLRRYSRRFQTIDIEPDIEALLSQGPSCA

Assay [6] concerns the target Phospholipid hydroperoxide glutathione peroxidase GPX4 (Homo sapiens) (UniProt P36969). Nature of the assay: Primary qHTS Assay for Inhibitors of Recombinant Selenoprotein Glutathione Peroxidase 4 (GPX4) (AID 1845192). Note: nearly all actives have a fitted effect of over 65% in size. The gist of the method: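 Steps: GPX4 plus compound, 30 min RT; add GR/GSH/NADPH master mix; start with cumene hydroperoxide; read 340/450 nm fluorescence at 0 and 15 min. Finals were 200 nM GPX4, 1 mM GSH, 0.5 mM CHP, 0.5 mM NADPH, 100 nM GR.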

Assay [7] addresses Luciferin 4-monooxygenase (Photinus pyralis) (UniProt P08659). Nature of the assay: Primary firefly luciferase (FLuc) qHTS assay for identification of artifact compounds. (AID 1845220). Note: nearly all actives have a fitted effect of over 60% in size. The gist of the method: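 Titrated compounds were incubated 15 min at RT, protected from light, with luciferin and ATP at 10 uM; reaction started with 10 nM FLuc, luminescence imaged at 5 min, and concentration-response fitted by Hill equation.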

Assay [8] can be described thus: Primary fluorescence-based thiol-reactive (MSTI) qHTS assay for identification of artifact compounds. (AID 1845221). Note: nearly all actives have a fitted effect of over 65% in size. Note: potency is the fitted concentration of half-maximal effect. In short, it runs like this:
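Curve-fitted percent inhibition (4-parameter Hill) derived from fluorescence, Ex 525/Em 598 nm, scaled with Acetyl-MSTI and MSTI; 1 h incubation at room temperature.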

The test system of assay [9] is Nanoluciferase (engineered Oplophorus gracilirostris luciferase). Nature of the assay: Primary Nanoluciferase (NLuc) qHTS assay for identification of artifact compounds. (AID 1845222).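 Note: NLuc secreted into diluted conditioned medium of S16 cells; series mostly up to about 54 µM; 0% = DMSO and -100% = no enzyme.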 The gist of the method: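 qHTS format, against NLuc in S16 cell-conditioned medium. Nano-Glo substrate 1:100 was added after 15 min at room temperature. Luminescence was taken after a further 5 min.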

Assay [10] can be described thus: Primary redox qHTS assay for identification of artifact compounds. (AID 1845223).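 Note: 0% = DMSO and 100% = reference compound.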 In short, it runs like this:
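Redox-cycling detection via DTT (250 uM final) oxidation coupled to Amplex Red (25 uM)/HRP (250 mU/mL) in HBSS. 15 min preincubation plus 30 min after DTT, room temperature. Ex/Em 525/598 nm; 4-parameter Hill fit against DMSO and 10 uM DA3003.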

For assay [11], the target named is Cytochrome P450 3A4 (Homo sapiens) (UniProt P08684). Briefly: qHTS for inhibitors of CYP3A4 against the NCATS DSHEA and TCM libraries (AID 1919971).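 Note: % is set by controls: 0 for no effect and ±100 for the full control effect; inhibition lowers luminescence from luciferin made by CYP3A4.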 The gist of the method:
(§2)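 Substances were tested against enzyme with a pro-luciferin substrate; minus-enzyme wells served as background. After NADPH-initiated oxidation (30-45 min, RT), light was generated with P450-Glo reagent.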

Assay [12] addresses Cytochrome P450 2D6 (Homo sapiens) (UniProt P10635). Nature of the assay: qHTS for inhibitors of CYP2D6 against the NCATS DSHEA and TCM libraries (AID 1919972). Note: % is set by controls: 0 for no effect and ±100 for the full control effect. In short, it runs like this:
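qHTS, concentration–response format with most substances from 19.5 nM. CYP2D6 + pro-luciferin substrate, 15 min with compound, then 1x NADPH regen, 30–45 min RT dark. Glo detection 30 min, luminescence. Quinidine control.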

Assay [13] concerns the target Cytochrome P450 2C9 (Homo sapiens) (UniProt P11712). Briefly: qHTS for inhibitors of CYP2C9 against the NCATS DSHEA and TCM libraries (AID 1919973).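 Note: luminogenic pro-luciferin CYP2C9 substrate turned into luciferin with NADPH regeneration; series mostly up to about 34 µM; % is set by controls: 0 for no effect and ±100 for the full control effect.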 The gist of the method: as §2
The target of assay [14] is Cytochrome P450 2C19 (Homo sapiens) (UniProt P33261). Briefly: qHTS for inhibitors of CYP2C19 against the NCATS DSHEA and TCM libraries (AID 1919974).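 Note: luminescence from luciferin released by CYP2C19 oxidation of a pro-luciferin substrate; % is set by controls: 0 for no effect and ±100 for the full control effect.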 In short, it runs like this:
as §2

The nature of assay [15]: KB-3-1 P-gp reporter qHTS against the NCATS DSHEA and TCM libraries (AID 1919975). Note: 0% is about no effect. The gist of the method:
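CellTiter-Glo luminescence viability readout; KB-3-1 parental cells, 500/well, attached ~4 h, then compound for ~72 h, 37C, 5% CO2. Bortezomib intraplate control.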

Assay [16] addresses Cytochrome P450 1A2 (Homo sapiens) (UniProt P05177). Nature of the assay: qHTS for inhibitors of CYPIA2 against the NCATS DSHEA and TCM libraries (AID 1919976). Note: series mostly up to about 37 µM; % is set by controls: 0 for no effect and ±100 for the full control effect. The gist of the method: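 Luminescence read-out: pro-luciferin converted to D-luciferin by CYP1A2, detected with P450-Glo reagent after 30 min RT. Enzyme plus substrate got compounds for 15 min RT; NADPH regeneration solution (final 1x) started a 30-45 min reaction, light-protected.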

Assay [17] is described as follows: qHTS Counterscreen for compound interference against the NCATS DSHEA and TCM libraries (AID 1919978).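 Note: compounds preincubated with 1 µM D-luciferin or buffer before detection reagent; % of control where 0% means no effect.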 The note with it: firefly luciferase detection reagent interference, luminescence. In short, it runs like this:
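Luminescence counterscreen for detection-kit interference: compounds at 19.5 nM–39.8 uM final, 15 min RT with 1 uM D-luciferin or buffer only; detection reagent added, 30 min RT, then read.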

Assay [18] is described as follows: Dual reporter qHTS for agonist of Pregnane X Receptor (hPXR) against the NCATS DSHEA and TCM libraries: Fluorescence readout (AID 1920058). Note: 0% is about no effect. In short, it runs like this:
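Fluorescence read-out for cell viability: CellTiter-Fluor, 1 h at 37 °C, Ex/Em 405/540 nm. This followed ~24 h treatment of hPXR-Luc HepG2 cells with substances in agonist mode.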

Assay [19] concerns the target Nuclear receptor subfamily 1 group I member 2 (Homo sapiens) (UniProt O75469). Briefly: Dual reporter qHTS for agonist of Pregnane X Receptor (hPXR) against the NCATS DSHEA and TCM libraries: Luminescence readout (AID 1920059). Note: 0% is about no effect. In short, it runs like this: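 hPXR-Luc HepG2 cells, 2000/well in 5% charcoal-stripped FBS medium, attached 5 h, then exposed 24 h at 37C to compounds. Viability by CellTiter-Fluor, then luciferase luminescence with ONE-Glo.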

Chain of Phospholipid hydroperoxide glutathione peroxidase GPX4 (Homo sapiens) (P36969 whole entry, looked up): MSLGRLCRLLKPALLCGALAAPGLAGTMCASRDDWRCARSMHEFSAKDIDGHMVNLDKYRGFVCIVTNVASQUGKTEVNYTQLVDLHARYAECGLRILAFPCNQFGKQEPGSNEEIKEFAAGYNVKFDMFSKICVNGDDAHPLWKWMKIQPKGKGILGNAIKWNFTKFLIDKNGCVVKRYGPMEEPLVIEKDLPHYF
Chain of Cytochrome P450 1A2 (Homo sapiens) (P05177 whole entry, looked up): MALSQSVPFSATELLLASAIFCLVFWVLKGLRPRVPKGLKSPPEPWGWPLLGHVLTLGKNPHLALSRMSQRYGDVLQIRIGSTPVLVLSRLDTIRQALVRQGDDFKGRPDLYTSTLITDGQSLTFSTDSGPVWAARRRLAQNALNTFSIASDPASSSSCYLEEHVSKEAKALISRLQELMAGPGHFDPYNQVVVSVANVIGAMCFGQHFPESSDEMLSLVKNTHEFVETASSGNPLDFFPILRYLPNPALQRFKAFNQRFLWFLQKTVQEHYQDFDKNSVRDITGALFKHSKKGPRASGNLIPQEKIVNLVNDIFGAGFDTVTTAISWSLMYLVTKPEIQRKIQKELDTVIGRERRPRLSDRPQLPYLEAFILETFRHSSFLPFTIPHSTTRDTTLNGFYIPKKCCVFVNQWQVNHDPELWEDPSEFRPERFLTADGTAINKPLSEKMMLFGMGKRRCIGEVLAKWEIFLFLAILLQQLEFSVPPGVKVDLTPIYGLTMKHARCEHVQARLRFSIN
Chain of Nuclear receptor subfamily 1 group I member 2 (Homo sapiens) (O75469 whole entry, looked up): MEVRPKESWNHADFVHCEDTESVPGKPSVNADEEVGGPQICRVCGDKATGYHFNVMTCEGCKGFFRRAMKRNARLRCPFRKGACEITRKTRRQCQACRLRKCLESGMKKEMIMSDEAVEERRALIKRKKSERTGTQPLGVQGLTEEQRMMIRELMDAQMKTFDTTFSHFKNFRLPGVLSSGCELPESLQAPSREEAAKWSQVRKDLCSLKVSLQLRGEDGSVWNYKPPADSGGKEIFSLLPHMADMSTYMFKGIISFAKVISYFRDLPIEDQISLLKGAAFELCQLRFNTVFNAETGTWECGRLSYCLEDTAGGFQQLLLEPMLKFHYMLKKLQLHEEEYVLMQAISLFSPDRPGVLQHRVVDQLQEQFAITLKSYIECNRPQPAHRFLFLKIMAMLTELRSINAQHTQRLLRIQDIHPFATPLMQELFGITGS
Chain of Cytochrome P450 2C9 (Homo sapiens) (P11712 whole entry, looked up): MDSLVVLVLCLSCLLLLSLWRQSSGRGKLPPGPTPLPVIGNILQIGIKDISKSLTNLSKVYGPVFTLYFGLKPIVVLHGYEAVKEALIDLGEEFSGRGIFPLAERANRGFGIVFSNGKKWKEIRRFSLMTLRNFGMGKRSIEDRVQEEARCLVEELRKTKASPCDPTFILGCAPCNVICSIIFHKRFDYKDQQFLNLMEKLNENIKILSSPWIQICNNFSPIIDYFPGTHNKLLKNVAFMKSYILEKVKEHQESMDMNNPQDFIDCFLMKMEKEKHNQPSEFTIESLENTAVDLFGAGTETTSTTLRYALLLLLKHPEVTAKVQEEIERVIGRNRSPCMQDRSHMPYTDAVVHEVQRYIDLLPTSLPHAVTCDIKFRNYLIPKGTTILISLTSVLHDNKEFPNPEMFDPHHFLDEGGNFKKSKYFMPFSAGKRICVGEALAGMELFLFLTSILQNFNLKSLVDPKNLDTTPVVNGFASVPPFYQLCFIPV
Chain of Cytochrome P450 2C19 (Homo sapiens) (P33261 whole entry, looked up): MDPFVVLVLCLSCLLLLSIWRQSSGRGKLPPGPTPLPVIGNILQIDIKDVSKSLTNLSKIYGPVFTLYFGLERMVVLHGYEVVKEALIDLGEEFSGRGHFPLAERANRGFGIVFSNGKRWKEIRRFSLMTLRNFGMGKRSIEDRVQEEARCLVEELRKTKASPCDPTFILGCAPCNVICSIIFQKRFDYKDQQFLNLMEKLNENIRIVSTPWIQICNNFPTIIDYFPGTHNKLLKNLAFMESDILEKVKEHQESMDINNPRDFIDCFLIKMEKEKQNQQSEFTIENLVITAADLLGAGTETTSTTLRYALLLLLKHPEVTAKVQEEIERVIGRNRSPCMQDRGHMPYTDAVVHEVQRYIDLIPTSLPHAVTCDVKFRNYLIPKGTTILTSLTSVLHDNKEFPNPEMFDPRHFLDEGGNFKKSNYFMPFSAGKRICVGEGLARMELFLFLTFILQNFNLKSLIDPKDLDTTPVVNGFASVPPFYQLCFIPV
Chain of Cytochrome P450 3A4 (Homo sapiens) (P08684 whole entry, looked up): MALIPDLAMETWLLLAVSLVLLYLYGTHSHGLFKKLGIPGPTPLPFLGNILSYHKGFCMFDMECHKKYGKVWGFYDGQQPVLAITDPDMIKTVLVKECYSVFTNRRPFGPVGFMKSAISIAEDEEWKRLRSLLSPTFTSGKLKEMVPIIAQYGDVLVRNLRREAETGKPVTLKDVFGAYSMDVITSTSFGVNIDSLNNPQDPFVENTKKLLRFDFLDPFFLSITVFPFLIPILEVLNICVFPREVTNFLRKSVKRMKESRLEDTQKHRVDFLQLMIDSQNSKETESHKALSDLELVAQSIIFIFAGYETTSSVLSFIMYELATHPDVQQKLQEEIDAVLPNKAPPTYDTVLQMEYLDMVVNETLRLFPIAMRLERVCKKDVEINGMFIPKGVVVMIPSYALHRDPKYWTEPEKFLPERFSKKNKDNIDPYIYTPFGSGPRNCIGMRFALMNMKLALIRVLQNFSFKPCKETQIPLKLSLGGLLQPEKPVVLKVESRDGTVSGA
Chain of Cytochrome P450 2D6 (Homo sapiens) (P10635 whole entry, looked up): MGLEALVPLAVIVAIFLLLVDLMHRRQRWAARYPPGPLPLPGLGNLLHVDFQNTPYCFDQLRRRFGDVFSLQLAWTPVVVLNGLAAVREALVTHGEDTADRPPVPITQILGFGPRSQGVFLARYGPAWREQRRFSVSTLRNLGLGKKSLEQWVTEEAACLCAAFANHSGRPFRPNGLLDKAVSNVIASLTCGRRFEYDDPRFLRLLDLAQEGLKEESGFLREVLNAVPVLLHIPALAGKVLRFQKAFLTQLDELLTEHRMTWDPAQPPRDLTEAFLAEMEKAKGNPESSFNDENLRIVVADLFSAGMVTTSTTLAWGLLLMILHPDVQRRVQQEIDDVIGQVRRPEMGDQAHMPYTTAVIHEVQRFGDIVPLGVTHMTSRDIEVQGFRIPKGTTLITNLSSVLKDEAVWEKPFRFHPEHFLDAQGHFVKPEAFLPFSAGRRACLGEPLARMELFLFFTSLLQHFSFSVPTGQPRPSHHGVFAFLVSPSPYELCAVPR

`O=C(OCC1=C[C@@H](O)[C@@H]2C=CO[C@@H](O[C@@H]3O[C@H](CO)[C@@H](O)[C@H](O)[C@H]3O)[C@H]12)c1ccc(O)cc1`: the molecule was classed as inactive in assay [1], in assay [2], in assay [3], in [4], in assay [12] and in [15]. The outcome in assay [18] was inactive. The Potency result in assay [5], in assay [6], in assay [7], in assay [9], in [10] and in assay [11] was “inactive” each time. Also, the Potency entry in assay [13], in [14], in assay [16] and in [19] was “inactive” in each case. The Potency in [8] is 10.3 µM (active). For the same molecule, the max response in assay [17] was -1.45%.
For the molecule `CC(C)CC(c1c(O)c(C=O)c(O)c(C=O)c1O)C1CCC(C)(O)C2CC(C(C)(C)O)CCC12C` (centres undefined), the Potency result in assay [5], in [6], in assay [7] and in assay [9] was “inactive” throughout. Further, in assay [8], the Potency is 4.12 µM (active).
In the case of `CC1(C)OC(=O)CC(O)C2(C)C1CC(=O)C1(C)C2C(O)CC2(C)C(c3ccoc3)OC(=O)C3OC321` (centres undefined), the Potency result in assay [5], in assay [6], in [7], in [8] and in assay [9] was “inactive” throughout.
For the molecule `Cc1ncc(NC(=O)c2ccc(CN3CCN(C)CC3)c(C(F)(F)F)c2)cc1Nc1nccc(-c2cccnc2)n1`, the Potency result in [5], in assay [6], in assay [7], in assay [8] and in [9] was “inactive” throughout.
Take `CC(=O)O[C@H]1C[C@@H](O)C(C)(C)C2C[C@@H](OC(C)=O)[C@]3(C)C(CC[C@@]4(C)[C@H](c5ccoc5)OC(=O)[C@H]5O[C@]543)[C@]21C` (some centres undefined): the Potency entry in assay [5], in assay [6], in [7], in assay [8] and in [9] was “inactive” in each case.
`CC1=C2CC(=O)C(C)CC/C=C(\C)CC2(O)OC1=O` (centres undefined): the Potency result in assay [5], in [6], in assay [7], in assay [8] and in assay [9] was “inactive” each time.
Regarding `CCCC1=CC2=C(CO1)C(=O)C(C)(O)C(OC(=O)c1c(C)cc(OC)cc1O)C2` (centres undefined), the Potency entry in assay [5], in assay [6], in assay [7], in assay [8] and in assay [9] was “inactive” in each case.
